Most compounds without a hit are left out; they make up all but 1.3% or so of the library.
PKA-R2B activ: activators of human PKA-R2B complex; P22694+P31323; hit rate 0.079% among 340,000; AID 504700; activation, % at 11.4 µM; PKA-R2B holoenzyme dissociation, Cy5-IP20 fluorescence polarization; R2B truncated from residue 108, S112A mutant; 0% DMSO only, 100% 113 µM cGMP;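 active means activation above a cutoff set at the mean over all compounds plus 3 SD, cut at about 18% in these data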;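 further: higher means more holoenzyme dissociation and a rise in polarization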
Rpn11 block: blocks the human proteasome subunit Rpn11; human 26S proteasome, Ub4-pepOG fluorescence polarization; 20S core pre-blocked with epoxomicin; calls only at 20 µM; hit rate 0.59% among 360,000; O00487;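 active means inhibition at 20 µM, scaled to each plate's controls, above about 33%, limit read from the data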
Target sequence (O00487 whole entry, looked up): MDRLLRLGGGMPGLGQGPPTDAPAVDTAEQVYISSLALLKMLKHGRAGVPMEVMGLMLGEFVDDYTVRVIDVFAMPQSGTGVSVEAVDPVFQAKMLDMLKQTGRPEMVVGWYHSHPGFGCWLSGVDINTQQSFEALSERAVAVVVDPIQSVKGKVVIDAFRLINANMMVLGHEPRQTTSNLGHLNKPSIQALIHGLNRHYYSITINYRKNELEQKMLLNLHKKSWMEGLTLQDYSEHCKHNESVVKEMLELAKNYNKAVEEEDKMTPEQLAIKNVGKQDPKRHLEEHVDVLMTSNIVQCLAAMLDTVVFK
PKA-R1A act: activates the PKA-R1A holoenzyme complex | PKA-R1A dissociation, Cy5-IP20 fluorescence polarization; scaled: DMSO 0%, 113 µM cGMP 100% | hit rate 0.083% among 340,000 | P00514+P68181 | activation, % at 11.4 µM;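 active means percent activation above the mean of all tested compounds plus 3 SD, cut at about 19% in these data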;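 further: higher means more PKAc released from R1A so a rise in polarization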
Neddylation inh: blocks human cullin neddylation; P61081+Q13564; TR-FRET cullin neddylation, biochemical; inhibition, % at 25 µM; hit rate 0.58% among 360,000; AID 651699; in the data active means inhibition above about 36%
R2B FP artifact: fluorescence polarization artifact in PKA-R2B activator counter-screen; shares compounds with PKA-R2B activ; FP artifact counterscreen; activation, % at 11.4 µM; hit rate 6% among 270; AID 504796; in the data active means activation above about 20%;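 further: Cy5 labelled IP20 peptide probe with compound but no PKA protein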
PKA-R2B confirm: PKA-R2B complex activation, confirmation; shares compounds with PKA-R2B activ; fluorescence polarization; activation, % at 11.4 µM; hit rate 9% among 270; in the data active means activation above about 19%
* hit, by the source's call; i = inactive; nt = no result shown.

SMILES | PKA-R2B activ | Rpn11 block | PKA-R1A act | Neddylation inh | R2B FP artifact | PKA-R2B confirm
COc1ccc(N2CCN(C(=O)c3ccc(OCc4c(C)noc4C)c(OC)c3)CC2)cc1 | 20.0* | i | 1.3 | 5.0 | 3.2 | 1.8
CCOc1ccc(Oc2ccc(-c3nnc(-c4ccccc4)o3)cc2[N+](=O)[O-])cc1 | 21.3* | i | 13.0 | -10.8 | -0.8 | -1.5
Cn1c(CCCOc2ccc(Cl)cc2Cl)nnc1SCC(=O)Nc1nccs1 | 20.4* | i | -1.0 | 2.5 | -0.1 | 2.2
COc1cc(/C=C2\SC(=S)N(NC(=O)c3ccc(O)c(OC)c3)C2=O)ccc1O | 4.2 | nt | -4.5 | -49.0 | nt | nt
Cc1ccc(Cn2c(CN3CC(C)OC(C)C3)nc3c2c(=O)n(C)c(=O)n3C)cc1 (stereo not drawn) | 19.0* | i | -6.1 | -2.4 | 3.3 | 0.8
COc1ccc(C=NNC(=O)c2ccccc2NS(=O)(=O)c2cccs2)cc1O | -4.4 | i | 0.6 | 25.7 | nt | nt
CC1=CC2=NC(=O)CC(C)(C(=O)N(CC(=O)NC(C)(C)C)C3CCCC3)N2C=C1 (stereo not drawn) | 22.3* | i | -3.9 | 17.8 | -1.2 | -1.1
Cc1cc(NC(=O)CN2C(=O)NC(c3ccccc3)(c3ccc(C)c(C)c3)C2=O)no1 (stereo not drawn) | 1.4 | i | -14.1 | -2.5 | nt | nt
CC(C)(C)NC(=O)C(c1ccncc1)n1c(=O)c(-c2ccccc2)nc2ccccc21 (stereo not drawn) | nt | nt | nt | 50.4* | nt | nt
O=c1cnn([C@@H]2O[C@H](CO)[C@@H](O)[C@H]2O)c(=O)[nH]1 | -7.5 | i | -8.9 | 3.6 | nt | nt
CCCC(c1nnnn1CC(=O)OCC)N(Cc1cc2c(C)cc(C)cc2[nH]c1=O)C1CCCC1 (stereo not drawn) | 18.6* | i | 7.4 | 14.3 | 3.6 | -1.1
COCCNC(=O)/C(C#N)=C/c1c(F)cccc1Cl | -2.2 | i | 8.4 | 2.1 | nt | nt
O=S(=O)(c1ccc(Br)s1)N1CCN(c2ccc(F)cc2)CC1 | -0.8 | i | -2.6 | -9.4 | nt | nt
COc1cccc(CN2CCNC(=O)C2CC(=O)NCCOc2cccnc2)c1 (stereo not drawn) | -5.9 | i | -6.4 | -1.9 | nt | nt
CCCCc1nnc(SCC(=O)Nc2nccs2)n1C | -1.0 | i | -4.6 | -3.3 | nt | nt
Fc1ccccc1-c1nc2nc3ccccc3nc2n1CC1CCCO1 (stereo not drawn) | -2.1 | i | -2.6 | 46.3* | nt | nt
Cc1ccc(N=C2NC(=O)/C(=C/c3cccn3C)S2)cc1C | nt | i | nt | -5.9 | nt | nt
CCOc1ccc(NC(=O)CSc2nnnn2-c2ccc(C(N)=O)cc2)cc1 | 20.8* | i | -13.3 | -7.1 | 2.3 | -0.6
O=C(O)CC(Cc1ccc(Cl)cc1)C(=O)Nc1ccc([N+](=O)[O-])cc1 (stereo not drawn) | 19.5* | i | 2.6 | -11.0 | -3.8 | -1.1
Nc1ccccc1Nc1cc(-c2ccccc2)nn1-c1ccccc1 | -4.8 | i | -17.4 | 11.1 | nt | nt
CCCCC[n+]1cccc2c3ccccc3ccc21 | -6.1 | i | -4.1 | nt | nt | nt
COCC(=O)Nc1cccc(C(F)(F)F)c1 | 19.2* | i | 5.9 | 3.7 | -0.4 | -1.1
COCCN(C(=O)COC(=O)/C=C/c1cccs1)c1c(N)n(Cc2ccccc2)c(=O)[nH]c1=O | 22.9* | i | 5.5 | 2.6 | 1.8 | 1.9
Cc1cccc(C(=O)N2CCN(c3ccc(N4CCOCC4)nn3)CC2)c1 | 7.8 | i | 6.5 | nt | nt | nt
Cc1ccc(S(=O)(=O)NCC(=O)OCC(=O)Nc2ccccc2OC(F)F)cc1 | -3.9 | i | 3.0 | 7.8 | nt | nt
C#CCNC(=O)C1=C[C@@H](c2ccc3c(c2)OCO3)C[C@@H](OCc2ccc(CO)cc2)O1 | 21.2* | i | 0.4 | -10.2 | 0.5 | -1.9
CCC(NC(=O)OCc1ccccc1)C(=O)Oc1ccc2ccc(=O)oc2c1 (stereo not drawn) | 18.8* | i | -15.2 | 36.1 | 0.4 | 2.9
CCNC(=S)NNc1nc(N2CCOCC2)nc(N2CCOCC2)n1 | 19.0* | i | -9.9 | 0.7 | 1.4 | 0.6
COc1ccc(OC)c(C=NNC(=O)c2ccccc2NS(=O)(=O)c2cccs2)c1 | 9.6 | i | -19.0 | 34.3* | nt | nt
COc1ccccc1CNC(=O)CCCc1nnc2n(C)c(=O)c3sccc3n12 | 7.1 | i | -9.8 | 10.3 | nt | nt
